Laboratory results published in PubChem BioAssay (Tox21).
Inconclusive results are not listed. A call without a number means that no potency is given here. The source made the active and inactive calls. Calls come from the whole dose curve; as a rule, active = well fitted cell-killing curve with a large enough effect in the repeat runs; inconclusive = weak or mixed curves, or effect the other way; inactive = flat fitted curve, though single readings scatter.

Assay: qHTS RealTime-Glo MT Cell Viability Assay in HepG2 cells - 0 hour (AID 1224889); note: nearly all actives have a fitted effect of over 50% in size
Conditions: RealTime-Glo luminescence; series mostly up to 76.8 µM
Outline: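 HepG2 cells (600/well) were dispensed with RealTime-Glo reagents, incubated 5 h at 37 °C, then treated with compounds in DMSO for up to 40 h. Nonlytic NanoLuc luminescence reflecting viable cells was read at each stated time point.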

| Structure (SMILES) | Potency |
| --- | --- |
| CN1CCC[C@@H]1Cc1c[nH]c2ccc(CCS(=O)(=O)c3ccccc3)cc12 | inactive |
| O=Cc1ccc(F)c(Br)c1 | inactive |
| Cc1ncc(CO)c(CN)c1O | inactive |
| N#CSCC(=O)O | inactive |
| CCCN(CCC)C(=O)C(CCC(=O)O)NC(=O)c1ccccc1 (stereo not drawn) | inactive |
| CCN[C@H]1CN(CCCOC)S(=O)(=O)c2sc(S(N)(=O)=O)cc21 | inactive |
| Cc1ccc(C=O)s1 | inactive |
| COC(=O)C(C)O (stereo not drawn) | inactive |
| CCOC(=O)NCCC[Si](OCC)(OCC)OCC | inactive |
| OCc1ccccc1O | inactive |
| O=C(C(Cl)Cl)N1CCOC12CCCCC2 | inactive |
| CCN(CC)C(=O)N(CC)CC | inactive |
| O=C1CCCc2ccccc21 | inactive |
| COc1ccccc1N1CCN(CCCNc2cc(=O)n(C)c(=O)n2C)CC1 | inactive |
| CC(=O)O[C@H]1CC[C@@]2(C)C(=CC[C@@H]3[C@@H]2CC[C@]2(C)C(C(C)=O)=CC[C@@H]32)C1 | inactive |
| FC(F)(F)C(F)(F)C(F)(F)C(F)(F)C(F)(F)C(F)(F)C(F)(F)C(F)(F)Br | inactive |
| Cn1cnc2c(F)c(Nc3ccc(Br)cc3Cl)c(C(=O)NOCCO)cc21 | inactive |
| ClC(Cl)Cl | inactive |
| CCCOc1ccc2c(c1)CC[C@@H]1[C@@H]2CC[C@]2(C)C(OC)CC[C@@H]12 (stereo partly drawn) | inactive |
| CCN(CC)CC1CCCCN1CC(=O)N1c2ccccc2C(=O)Nc2cccnc21 (stereo not drawn) | inactive |
| O=C(Cl)c1cccc([N+](=O)[O-])c1 | inactive |
| Cc1cc(NS(=O)(=O)c2ccc(N)cc2)nc(C)n1 | inactive |
| CCCCCCC | inactive |
